Reference: article PMC11006913
Substitutions are numbered along the chain they refer to.

Key:
Experiment in all cases: PBM; 200 nM protein, PBS
Conditions in all cases: dsDNA, one strand shown
VENTX [1] = biological target: T1, VENTX (Homo sapiens, UniProt O95231 78-163, R121Q)
T1 sequence: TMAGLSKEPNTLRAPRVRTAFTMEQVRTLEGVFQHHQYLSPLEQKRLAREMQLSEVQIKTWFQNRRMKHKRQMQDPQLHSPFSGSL

SIX6 [2] = biological target: T2, SIX6 (Homo sapiens, UniProt O95475 114-200, L167I)
T2 sequence: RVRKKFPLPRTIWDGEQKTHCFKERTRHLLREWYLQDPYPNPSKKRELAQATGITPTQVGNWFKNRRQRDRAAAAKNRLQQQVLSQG

VENTX [3] = biological target: T3, VENTX (Homo sapiens, UniProt O95231 78-163)
T3 sequence: T1 sequence with Q44R

SIX6 [4] = biological target: T4, SIX6 (Homo sapiens, UniProt O95475 114-200, L143V)
T4 sequence: T2 sequence with L30V, I54L

SIX6 [5] = biological target: T5, SIX6 (Homo sapiens, UniProt O95475 114-200, H141N)
T5 sequence: T2 sequence with H28N, I54L

SIX6 [6] = biological target: T6, SIX6 (Homo sapiens, UniProt O95475 114-200, T165P)
T6 sequence: T2 sequence with T52P, I54L

VENTX [7] = biological target: T7, VENTX (Homo sapiens, UniProt O95231 78-163, Y115F)
T7 sequence: T1 sequence with Y38F, Q44R

SIX6 [8] = biological target: T8, SIX6 (Homo sapiens, UniProt O95475 114-200, L167M)
T8 sequence: T2 sequence with I54M

SIX6 [9] = biological target: T9, SIX6 (Homo sapiens, UniProt O95475 114-200, L143M)
T9 sequence: T2 sequence with L30M, I54L

SIX6 [10] = biological target: T10, SIX6 (Homo sapiens, UniProt O95475 114-200, L143I)
T10 sequence: T2 sequence with L30I, I54L

SIX6 [11] = biological target: T11, SIX6 (Homo sapiens, UniProt O95475 114-200, T165G)
T11 sequence: T2 sequence with T52G, I54L

SIX6 [12] = biological target: T12, SIX6 (Homo sapiens, UniProt O95475 114-200, T139Q)
T12 sequence: T2 sequence with T26Q, I54L

SIX6 [13] = biological target: T13, SIX6 (Homo sapiens, UniProt O95475 114-200, T165A)
T13 sequence: T2 sequence with T52A, I54L

SIX6 [14] = biological target: T14, SIX6 (Homo sapiens, UniProt O95475 114-200, L167V)
T14 sequence: T2 sequence with I54V

SIX6 [15] = biological target: T15, SIX6 (Homo sapiens, UniProt O95475 114-200)
T15 sequence: T2 sequence with I54L

SIX6 [16] = biological target: T16, SIX6 (Homo sapiens, UniProt O95475 114-200, T165I)
T16 sequence: T2 sequence with T52I, I54L

HOXB9 [17] = biological target: HOXB9 (Homo sapiens, UniProt P17482 171-250, T197M)
Chain of HOXB9 (Homo sapiens, UniProt P17482 171-250, T197M) (P17482 171-250 T197M): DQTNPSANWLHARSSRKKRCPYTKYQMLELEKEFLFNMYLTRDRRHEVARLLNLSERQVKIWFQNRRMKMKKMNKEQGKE

ALX4 [18] = biological target: ALX4 (Homo sapiens, UniProt Q9H161 200-286)
Chain of ALX4 (Homo sapiens, UniProt Q9H161 200-286) (Q9H161 200-286): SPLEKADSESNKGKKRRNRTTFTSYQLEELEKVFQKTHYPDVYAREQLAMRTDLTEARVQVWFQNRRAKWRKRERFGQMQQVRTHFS

ALX4 [19] = biological target: ALX4 (Homo sapiens, UniProt Q9H161 200-286, Q225E)
Chain of ALX4 (Homo sapiens, UniProt Q9H161 200-286, Q225E) (Q9H161 200-286 Q225E): as the sequence (Q9H161 200-286) above, with Q26E counted along it

HOXA2 [20] = biological target: HOXA2 (Homo sapiens, UniProt O43364 129-215, R185T)
Chain of HOXA2 (Homo sapiens, UniProt O43364 129-215, R185T) (O43364 129-215 R185T): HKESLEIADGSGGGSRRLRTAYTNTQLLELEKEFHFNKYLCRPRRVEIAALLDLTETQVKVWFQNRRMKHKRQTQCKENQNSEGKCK

HOXB9 [21] = biological target: HOXB9 (Homo sapiens, UniProt P17482 171-250)
Chain of HOXB9 (Homo sapiens, UniProt P17482 171-250) (P17482 171-250): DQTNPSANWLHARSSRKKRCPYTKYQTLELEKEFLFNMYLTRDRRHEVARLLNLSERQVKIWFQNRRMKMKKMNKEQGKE

HOXA2 [22] = biological target: HOXA2 (Homo sapiens, UniProt O43364 129-215, R185K)
Chain of HOXA2 (Homo sapiens, UniProt O43364 129-215, R185K) (O43364 129-215 R185K): as the sequence (O43364 129-215 R185T) above, with T57K counted along it

VAX1 [23] = biological target: VAX1 (Homo sapiens, UniProt Q5SQQ9 86-172)
Chain of VAX1 (Homo sapiens, UniProt Q5SQQ9 86-172) (Q5SQQ9 86-172): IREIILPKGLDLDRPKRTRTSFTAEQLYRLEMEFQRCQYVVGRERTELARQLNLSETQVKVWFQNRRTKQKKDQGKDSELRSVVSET

HOXB9 [24] = biological target: HOXB9 (Homo sapiens, UniProt P17482 171-250, R186Q)
Chain of HOXB9 (Homo sapiens, UniProt P17482 171-250, R186Q) (P17482 171-250 R186Q): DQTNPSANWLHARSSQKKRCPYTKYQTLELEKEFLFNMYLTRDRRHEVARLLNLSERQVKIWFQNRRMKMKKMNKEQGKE

VAX1 [25] = biological target: VAX1 (Homo sapiens, UniProt Q5SQQ9 86-172, T142I)
Chain of VAX1 (Homo sapiens, UniProt Q5SQQ9 86-172, T142I) (Q5SQQ9 86-172 T142I): as the sequence (Q5SQQ9 86-172) above, with T57I counted along it

HOXA2 [26] = biological target: HOXA2 (Homo sapiens, UniProt O43364 129-215, Y150S)
Chain of HOXA2 (Homo sapiens, UniProt O43364 129-215, Y150S) (O43364 129-215 Y150S): as the sequence (O43364 129-215 R185T) above, with Y22S, T57R counted along it

HOXA2 [27] = biological target: HOXA2 (Homo sapiens, UniProt O43364 129-215)
Chain of HOXA2 (Homo sapiens, UniProt O43364 129-215) (O43364 129-215): as the sequence (O43364 129-215 R185T) above, with T57R counted along it

VAX1 [28] = biological target: VAX1 (Homo sapiens, UniProt Q5SQQ9 86-172, K157R)
Chain of VAX1 (Homo sapiens, UniProt Q5SQQ9 86-172, K157R) (Q5SQQ9 86-172 K157R): as the sequence (Q5SQQ9 86-172) above, with K72R counted along it

HOXC9 [29] = biological target: HOXC9 (Homo sapiens, UniProt P31274 178-260, K195R)
Chain of HOXC9 (Homo sapiens, UniProt P31274 178-260, K195R) (P31274 178-260 K195R): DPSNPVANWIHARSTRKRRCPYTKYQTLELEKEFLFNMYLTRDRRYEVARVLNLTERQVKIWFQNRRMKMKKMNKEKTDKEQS

HOXC9 [30] = biological target: HOXC9 (Homo sapiens, UniProt P31274 178-260)
Chain of HOXC9 (Homo sapiens, UniProt P31274 178-260) (P31274 178-260): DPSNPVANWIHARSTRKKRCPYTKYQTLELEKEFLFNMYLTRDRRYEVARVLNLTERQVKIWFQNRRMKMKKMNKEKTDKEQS

HOXD13 [31] = biological target: HOXD13 (Homo sapiens, UniProt P35453 263-343, T313R)
Chain of HOXD13 (Homo sapiens, UniProt P35453 263-343, T313R) (P35453 263-343 T313R): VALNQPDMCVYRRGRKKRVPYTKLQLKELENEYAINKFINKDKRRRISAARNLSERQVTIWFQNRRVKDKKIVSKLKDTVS

HOXC9 [32] = biological target: HOXC9 (Homo sapiens, UniProt P31274 178-260, R193K)
Chain of HOXC9 (Homo sapiens, UniProt P31274 178-260, R193K) (P31274 178-260 R193K): as the sequence (P31274 178-260) above, with R16K counted along it

HOXD13 [33] = biological target: HOXD13 (Homo sapiens, UniProt P35453 263-343)
Chain of HOXD13 (Homo sapiens, UniProt P35453 263-343) (P35453 263-343): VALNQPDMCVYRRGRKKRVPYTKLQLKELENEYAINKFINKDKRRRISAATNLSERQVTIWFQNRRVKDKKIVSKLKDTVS

HOXD13 [34] = biological target: HOXD13 (Homo sapiens, UniProt P35453 263-343, T313A)
Chain of HOXD13 (Homo sapiens, UniProt P35453 263-343, T313A) (P35453 263-343 T313A): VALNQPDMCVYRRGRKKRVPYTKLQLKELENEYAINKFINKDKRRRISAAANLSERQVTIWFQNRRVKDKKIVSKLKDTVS

HOXC9 [35] = biological target: HOXC9 (Homo sapiens, UniProt P31274 178-260, R222W)
Chain of HOXC9 (Homo sapiens, UniProt P31274 178-260, R222W) (P31274 178-260 R222W): as the sequence (P31274 178-260) above, with R45W counted along it

In the case of GGCGGAAC, the binding signal (VENTX [1]) is reported as 8.14 upbm affinity estimate (log intensity, higher = more binding, comparable within an allelic series), the binding signal (SIX6 [2]) is reported as 8.85 upbm affinity estimate (log intensity, higher = more binding, comparable within an allelic series) and the binding signal (VENTX [3]) is reported as 8.22 upbm affinity estimate (log intensity, higher = more binding, comparable within an allelic series). The binding signal (SIX6 [4]) was 8.81 upbm affinity estimate (log intensity, higher = more binding, comparable within an allelic series), the binding signal (SIX6 [5]) was 8.78 upbm affinity estimate (log intensity, higher = more binding, comparable within an allelic series) and the binding signal (SIX6 [6]) was 8.99 upbm affinity estimate (log intensity, higher = more binding, comparable within an allelic series). The binding signal (VENTX [7]) was 8.15 upbm affinity estimate (log intensity, higher = more binding, comparable within an allelic series), the binding signal (SIX6 [8]) was 8.81 upbm affinity estimate (log intensity, higher = more binding, comparable within an allelic series) and the binding signal (SIX6 [9]) was 8.85 upbm affinity estimate (log intensity, higher = more binding, comparable within an allelic series). For the same sequence, the binding signal (SIX6 [10]) was 8.84 upbm affinity estimate (log intensity, higher = more binding, comparable within an allelic series), the binding signal (SIX6 [11]) was 8.85 upbm affinity estimate (log intensity, higher = more binding, comparable within an allelic series) and the binding signal (SIX6 [12]) was 8.82 upbm affinity estimate (log intensity, higher = more binding, comparable within an allelic series). For the same sequence, the binding signal (SIX6 [13]) was 8.85 upbm affinity estimate (log intensity, higher = more binding, comparable within an allelic series), the binding signal (SIX6 [14]) was 8.86 upbm affinity estimate (log intensity, higher = more binding, comparable within an allelic series) and the binding signal (SIX6 [15]) was 8.77 upbm affinity estimate (log intensity, higher = more binding, comparable within an allelic series). For the same sequence, the binding signal (SIX6 [16]) was 8.82 upbm affinity estimate (log intensity, higher = more binding, comparable within an allelic series).
For CACGGGGG, the binding signal (VENTX [1]) was 7.84 upbm affinity estimate (log intensity, higher = more binding, comparable within an allelic series), the binding signal (HOXB9 [17]) was 8.4 upbm affinity estimate (log intensity, higher = more binding, comparable within an allelic series) and the binding signal (VENTX [3]) was 7.81 upbm affinity estimate (log intensity, higher = more binding, comparable within an allelic series). The binding signal (ALX4 [18]) was 7.67 upbm affinity estimate (log intensity, higher = more binding, comparable within an allelic series), the binding signal (VENTX [7]) was 7.86 upbm affinity estimate (log intensity, higher = more binding, comparable within an allelic series) and the binding signal (ALX4 [19]) was 7.96 upbm affinity estimate (log intensity, higher = more binding, comparable within an allelic series). For the same sequence, the binding signal (HOXA2 [20]) was 7.01 upbm affinity estimate (log intensity, higher = more binding, comparable within an allelic series), the binding signal (HOXB9 [21]) was 8.3 upbm affinity estimate (log intensity, higher = more binding, comparable within an allelic series) and the binding signal (HOXA2 [22]) was 10.1 upbm affinity estimate (log intensity, higher = more binding, comparable within an allelic series). The binding signal (VAX1 [23]) was 7.17 upbm affinity estimate (log intensity, higher = more binding, comparable within an allelic series), the binding signal (HOXB9 [24]) was 8.26 upbm affinity estimate (log intensity, higher = more binding, comparable within an allelic series) and the binding signal (VAX1 [25]) was 7.14 upbm affinity estimate (log intensity, higher = more binding, comparable within an allelic series). For the same sequence, the binding signal (HOXA2 [26]) was 10.4 upbm affinity estimate (log intensity, higher = more binding, comparable within an allelic series), the binding signal (HOXA2 [27]) was 7.04 upbm affinity estimate (log intensity, higher = more binding, comparable within an allelic series) and the binding signal (VAX1 [28]) was 7.08 upbm affinity estimate (log intensity, higher = more binding, comparable within an allelic series).
In the case of CCCCTCCC, the binding signal (VENTX [1]) is reported as 8.02 upbm affinity estimate (log intensity, higher = more binding, comparable within an allelic series), the binding signal (HOXC9 [29]) is reported as 9.65 upbm affinity estimate (log intensity, higher = more binding, comparable within an allelic series) and the binding signal (VENTX [3]) is reported as 7.87 upbm affinity estimate (log intensity, higher = more binding, comparable within an allelic series). The binding signal (VENTX [7]) was 8.02 upbm affinity estimate (log intensity, higher = more binding, comparable within an allelic series), the binding signal (HOXC9 [30]) was 9.76 upbm affinity estimate (log intensity, higher = more binding, comparable within an allelic series) and the binding signal (HOXD13 [31]) was 9.44 upbm affinity estimate (log intensity, higher = more binding, comparable within an allelic series). The binding signal (HOXC9 [32]) was 9.62 upbm affinity estimate (log intensity, higher = more binding, comparable within an allelic series), the binding signal (HOXD13 [33]) was 9.54 upbm affinity estimate (log intensity, higher = more binding, comparable within an allelic series) and the binding signal (HOXD13 [34]) was 9.62 upbm affinity estimate (log intensity, higher = more binding, comparable within an allelic series). For the same sequence, the binding signal (HOXC9 [35]) was 9.53 upbm affinity estimate (log intensity, higher = more binding, comparable within an allelic series).
With CCGTCCGC the binding signal (VENTX [1]) was 7.99 upbm affinity estimate (log intensity, higher = more binding, comparable within an allelic series), the binding signal (HOXC9 [29]) was 9.35 upbm affinity estimate (log intensity, higher = more binding, comparable within an allelic series) and the binding signal (VENTX [3]) was 8.02 upbm affinity estimate (log intensity, higher = more binding, comparable within an allelic series). The binding signal (VENTX [7]) was 7.93 upbm affinity estimate (log intensity, higher = more binding, comparable within an allelic series), the binding signal (HOXC9 [30]) was 9.48 upbm affinity estimate (log intensity, higher = more binding, comparable within an allelic series) and the binding signal (HOXC9 [32]) was 9.36 upbm affinity estimate (log intensity, higher = more binding, comparable within an allelic series). The binding signal (HOXC9 [35]) was 9.54 upbm affinity estimate (log intensity, higher = more binding, comparable within an allelic series).
